In PubChem BioAssay AID2284185 (EPA ToxCast) one finds AC50 data, which are given here for one compound.

The source made the active and inactive calls. Rule for the calls: active = hit-call score of the fitted dose curve at least 0.9, where 1 is the maximum; inactive = score below 0.9.

In the experiment the target is human Dopamine Receptor D4.2 Antagonism, DRD4 (gene 1815) (UniProt P21917). Put plainly: ERF_TW_GPCR_hDRD4: Eurofins (ERF) G Protein-Coupled Receptor (GPCR) Radioligand Binding LeadHunter Assay for human Dopamine Receptor D4.2 Antagonism. As to the method: ERF_TW_GPCR_hDRD4 is a biochemical, single-readout assay that uses extracted gene-proteins in a cell-free assay. Measurements were taken 2 hour after chemical dosing in a 96-well plate. See D4.2 Human Dopamine GPCR Binding (Antagonist Radioligand) Assay, Panlabs.ERF_TW_GPCR_hDRD4 is an assay component calculated from the ERF_TW_GPCR_hDRD4 assay. It is designed to measure radioligand binding using a type of binding reporter as detected by scintillation counting with radiometry technology.Data from the assay component ERF_TW_GPCR_hDRD4 was analyzed at the assay endpoint, ERF_TW_GPCR_hDRD4, in the positive analysis fitting direction relative to DMSO as the negative control and baseline of activity. Using a type of binding reporter, loss-of-signal activity can be used to understand changes in binding as they relate to gene DRD4. To generalize the intended target to other relatable targets, this assay endpoint is annotated to the gpcr intended target family, where the subfamily is dopamine.
Sequence of human Dopamine Receptor D4.2 Antagonism, DRD4 (gene 1815) (P21917 whole entry, looked up): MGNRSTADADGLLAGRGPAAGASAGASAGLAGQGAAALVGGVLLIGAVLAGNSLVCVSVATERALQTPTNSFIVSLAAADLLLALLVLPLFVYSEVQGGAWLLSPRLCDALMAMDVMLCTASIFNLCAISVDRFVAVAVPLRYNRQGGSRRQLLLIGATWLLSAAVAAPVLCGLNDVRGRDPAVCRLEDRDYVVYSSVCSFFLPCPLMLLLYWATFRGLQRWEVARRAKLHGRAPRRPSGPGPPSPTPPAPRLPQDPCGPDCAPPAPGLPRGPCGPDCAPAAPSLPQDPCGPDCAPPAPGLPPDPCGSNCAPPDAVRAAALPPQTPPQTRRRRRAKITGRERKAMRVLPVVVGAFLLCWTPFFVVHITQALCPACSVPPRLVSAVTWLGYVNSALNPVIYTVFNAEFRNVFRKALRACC
Human recombiant cells are prepared in Tris-HCl buffer pH 7.4. A 24 ug aliquot is incubated with 0.5 nM [3H] Spiperone for 2 hours at 25C. Non-specific binding is estimated in the presence of 10 uM Haloperidol.
For `O=C(/C=C/c1ccc(O)cc1)CC(=O)/C=C/c1ccc(O)cc1`, the half-maximal activity concentration (AC50) (as a rule, the concentration at which the activity in the assay is half-maximal) was 1.12 µM (active).
